About 8,800 targets were measured; listed, in parts, are those with a hit and a random draw of the rest. About 0.5% of all pairs of compound and target were hits. Values without a mark were called inactive.
What was measured:
Experiment in all cases: log2 fold change, soluble protein after heating vs DMSO (PISA); higher = thermal stabilisation; K562 lysate, 10 uM; active = over 0.2 and 3.5 SD of the protein, either way, in both replicates (recomputed)
nilotinib = compound: Cc1cn(-c2cc(NC(=O)c3ccc(C)c(Nc4nccc(-c5cccnc5)n4)c3)cc(C(F)(F)F)c2)cn1 [nilotinib]
Outline: (§1)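 The values are log-two fold changes in thermal stability compared with solvent controls and come from duplicates. They were obtained by TMTpro 16plex LC-MS/MS, with channel sums equalised, on the supernatant after 21,000xg for 90 min. That supernatant came from crude K562 extract at 1 mg/mL protein treated with 10 μM compound for 30 min, heated for 3 min across 48°C-58°C, pooled and brought to 0.5% NP-40 at 4°C.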

[1] = compound: Cc1nc(Nc2n[nH]c3c2CN(C(=O)N[C@H](CN(C)C)c2ccccc2)C3(C)C)c2sccc2n1
Outline: as §1

dasatinib = compound: Cc1nc(Nc2ncc(C(=O)Nc3c(C)cccc3Cl)s2)cc(N2CCN(CCO)CC2)n1 [dasatinib]
Outline: as §1

[2] = compound: Cc1ncc(-c2ccnc(Nc3ccc(S(C)(=O)=O)cc3)n2)n1C(C)C
Outline: as §1

[3] = compound: Cn1cc(-c2ccc3c(c2)CCN3C(=O)Cc2cccc(C(F)(F)F)c2)c2c(N)ncnc21
Outline: as §1

quisinostat = compound: Cn1cc(CNCC2CCN(c3ncc(C(=O)NO)cn3)CC2)c2ccccc21 [quisinostat]
Outline: as §1

tipifarnib = compound: Cn1cncc1[C@@](N)(c1ccc(Cl)cc1)c1ccc2c(c1)c(-c1cccc(Cl)c1)cc(=O)n2C [tipifarnib]
Outline: as §1

[4] = compound: NC(=O)Nc1cc(-c2cccc(F)c2)sc1C(=O)N[C@H]1CCCNC1
Outline: as §1

[5] = compound: NC(=O)c1cnc(N[C@@H]2CCCC[C@@H]2N)nc1Nc1cccc(-n2nccn2)c1
Outline: as §1

[6] = compound: NC1(c2ccc(-c3nc4ccn5c(=O)[nH]nc5c4cc3-c3ccccc3)cc2)CCC1
Outline: as §1

[7] = compound: NCC(=O)Nc1ccc(-n2nc(C(F)(F)F)cc2-c2ccc3c(ccc4ccccc43)c2)cc1
Outline: as §1

vorinostat = compound: O=C(CCCCCCC(=O)Nc1ccccc1)NO [vorinostat]
Outline: as §1

silmitasertib = compound: O=C(O)c1ccc2c(c1)nc(Nc1cccc(Cl)c1)c1ccncc12 [silmitasertib]
Outline: as §1

[8] = compound: O=C1NC(=O)C(c2cnc3ccccn23)=C1c1cn2c3c(cc(F)cc13)CN(C(=O)N1CCCCC1)CC2
Outline: as §1

entospletinib = compound: c1cn2cc(-c3ccc4cn[nH]c4c3)nc(Nc3ccc(N4CCOCC4)cc3)c2n1 [entospletinib]
Outline: as §1

Chain of UniProt P04350 (P04350 whole entry, looked up): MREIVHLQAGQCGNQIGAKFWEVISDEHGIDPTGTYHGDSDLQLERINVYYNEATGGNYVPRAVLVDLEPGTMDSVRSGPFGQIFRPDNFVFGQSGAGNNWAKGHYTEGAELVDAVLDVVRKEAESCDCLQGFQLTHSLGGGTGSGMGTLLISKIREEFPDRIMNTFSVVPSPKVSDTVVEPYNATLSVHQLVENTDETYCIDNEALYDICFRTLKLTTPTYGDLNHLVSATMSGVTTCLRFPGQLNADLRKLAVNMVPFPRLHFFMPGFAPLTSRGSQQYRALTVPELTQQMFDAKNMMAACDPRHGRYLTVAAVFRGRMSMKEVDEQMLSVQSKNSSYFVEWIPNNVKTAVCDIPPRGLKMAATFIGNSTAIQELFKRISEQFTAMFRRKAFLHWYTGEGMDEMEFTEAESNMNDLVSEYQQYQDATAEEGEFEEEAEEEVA
Chain of UniProt Q8TDI8 (Q8TDI8 whole entry, looked up): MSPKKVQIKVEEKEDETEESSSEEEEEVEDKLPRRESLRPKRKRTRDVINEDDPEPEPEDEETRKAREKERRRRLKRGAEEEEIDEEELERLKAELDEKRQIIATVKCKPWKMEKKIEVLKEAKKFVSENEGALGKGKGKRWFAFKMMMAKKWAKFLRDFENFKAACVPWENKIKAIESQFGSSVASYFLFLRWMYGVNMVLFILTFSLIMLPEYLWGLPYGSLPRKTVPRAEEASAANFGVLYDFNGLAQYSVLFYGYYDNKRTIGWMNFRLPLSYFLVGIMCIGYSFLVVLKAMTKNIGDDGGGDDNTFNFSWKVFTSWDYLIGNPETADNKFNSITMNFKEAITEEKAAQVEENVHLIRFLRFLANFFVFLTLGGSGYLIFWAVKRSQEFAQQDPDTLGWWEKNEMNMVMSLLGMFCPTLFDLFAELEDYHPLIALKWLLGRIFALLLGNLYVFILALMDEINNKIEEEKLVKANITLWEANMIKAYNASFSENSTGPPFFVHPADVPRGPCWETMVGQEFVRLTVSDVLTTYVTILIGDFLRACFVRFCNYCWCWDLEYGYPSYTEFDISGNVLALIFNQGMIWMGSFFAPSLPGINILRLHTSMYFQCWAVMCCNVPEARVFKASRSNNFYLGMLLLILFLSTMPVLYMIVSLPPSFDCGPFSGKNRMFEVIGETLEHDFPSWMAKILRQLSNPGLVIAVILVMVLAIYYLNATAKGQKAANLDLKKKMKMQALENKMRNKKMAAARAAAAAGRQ
Chain of UniProt Q9P0S9 (Q9P0S9 whole entry, looked up): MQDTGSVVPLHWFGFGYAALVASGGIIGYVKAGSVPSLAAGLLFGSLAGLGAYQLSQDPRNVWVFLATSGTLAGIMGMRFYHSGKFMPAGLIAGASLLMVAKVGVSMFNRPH
Chain of UniProt Q86SX3 (Q86SX3 whole entry, looked up): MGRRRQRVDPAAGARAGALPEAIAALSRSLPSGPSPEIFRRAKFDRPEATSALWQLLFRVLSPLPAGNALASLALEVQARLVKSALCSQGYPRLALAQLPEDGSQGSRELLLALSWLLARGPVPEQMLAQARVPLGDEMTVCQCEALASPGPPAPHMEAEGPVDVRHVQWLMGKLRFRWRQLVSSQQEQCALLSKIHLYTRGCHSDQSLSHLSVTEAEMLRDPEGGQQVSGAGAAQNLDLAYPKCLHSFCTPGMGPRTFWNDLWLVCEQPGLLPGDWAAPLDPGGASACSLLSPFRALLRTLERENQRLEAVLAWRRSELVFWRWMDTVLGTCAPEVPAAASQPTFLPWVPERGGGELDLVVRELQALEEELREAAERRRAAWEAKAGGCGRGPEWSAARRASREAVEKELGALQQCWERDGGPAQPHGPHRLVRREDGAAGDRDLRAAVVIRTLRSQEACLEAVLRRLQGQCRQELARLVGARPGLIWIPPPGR
Chain of UniProt Q6Q0C0 (Q6Q0C0 whole entry, looked up): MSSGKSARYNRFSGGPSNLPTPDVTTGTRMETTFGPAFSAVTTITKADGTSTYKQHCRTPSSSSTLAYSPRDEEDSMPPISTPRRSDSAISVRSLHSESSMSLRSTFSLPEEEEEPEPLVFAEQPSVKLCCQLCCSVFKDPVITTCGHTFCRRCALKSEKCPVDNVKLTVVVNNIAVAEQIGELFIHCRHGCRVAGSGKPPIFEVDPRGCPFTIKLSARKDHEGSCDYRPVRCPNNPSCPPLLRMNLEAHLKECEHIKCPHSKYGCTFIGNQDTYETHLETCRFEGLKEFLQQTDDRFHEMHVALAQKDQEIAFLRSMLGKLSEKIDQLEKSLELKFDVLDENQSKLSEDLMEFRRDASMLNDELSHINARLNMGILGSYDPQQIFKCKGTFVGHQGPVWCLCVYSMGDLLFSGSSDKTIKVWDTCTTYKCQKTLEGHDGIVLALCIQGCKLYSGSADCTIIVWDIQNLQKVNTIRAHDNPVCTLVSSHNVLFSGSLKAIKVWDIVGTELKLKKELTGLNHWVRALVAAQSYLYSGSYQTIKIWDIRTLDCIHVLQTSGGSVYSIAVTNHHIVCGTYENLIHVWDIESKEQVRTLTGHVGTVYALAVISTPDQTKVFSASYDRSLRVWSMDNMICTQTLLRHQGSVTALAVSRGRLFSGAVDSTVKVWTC
Chain of UniProt Q9H3M7 (Q9H3M7 whole entry, looked up): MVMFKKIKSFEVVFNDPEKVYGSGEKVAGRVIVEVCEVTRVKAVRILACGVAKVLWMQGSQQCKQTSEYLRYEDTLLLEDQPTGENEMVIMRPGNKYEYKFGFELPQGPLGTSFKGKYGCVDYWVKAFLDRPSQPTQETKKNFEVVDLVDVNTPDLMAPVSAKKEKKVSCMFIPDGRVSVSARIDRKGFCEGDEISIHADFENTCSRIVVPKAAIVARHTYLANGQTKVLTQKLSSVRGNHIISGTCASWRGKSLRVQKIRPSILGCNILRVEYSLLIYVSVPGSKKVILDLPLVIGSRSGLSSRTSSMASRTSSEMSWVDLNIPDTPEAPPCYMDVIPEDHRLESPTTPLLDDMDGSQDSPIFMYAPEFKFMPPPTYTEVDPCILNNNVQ
Chain of UniProt Q13595 (Q13595 whole entry, looked up): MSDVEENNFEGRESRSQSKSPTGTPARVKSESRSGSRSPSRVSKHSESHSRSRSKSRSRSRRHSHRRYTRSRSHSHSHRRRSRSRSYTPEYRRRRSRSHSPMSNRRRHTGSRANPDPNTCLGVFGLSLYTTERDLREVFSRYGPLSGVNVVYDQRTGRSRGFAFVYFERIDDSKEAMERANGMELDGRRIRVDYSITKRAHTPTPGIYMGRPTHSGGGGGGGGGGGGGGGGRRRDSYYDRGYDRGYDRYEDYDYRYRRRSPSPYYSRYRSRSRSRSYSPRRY
Chain of UniProt Q14166 (Q14166 whole entry, looked up): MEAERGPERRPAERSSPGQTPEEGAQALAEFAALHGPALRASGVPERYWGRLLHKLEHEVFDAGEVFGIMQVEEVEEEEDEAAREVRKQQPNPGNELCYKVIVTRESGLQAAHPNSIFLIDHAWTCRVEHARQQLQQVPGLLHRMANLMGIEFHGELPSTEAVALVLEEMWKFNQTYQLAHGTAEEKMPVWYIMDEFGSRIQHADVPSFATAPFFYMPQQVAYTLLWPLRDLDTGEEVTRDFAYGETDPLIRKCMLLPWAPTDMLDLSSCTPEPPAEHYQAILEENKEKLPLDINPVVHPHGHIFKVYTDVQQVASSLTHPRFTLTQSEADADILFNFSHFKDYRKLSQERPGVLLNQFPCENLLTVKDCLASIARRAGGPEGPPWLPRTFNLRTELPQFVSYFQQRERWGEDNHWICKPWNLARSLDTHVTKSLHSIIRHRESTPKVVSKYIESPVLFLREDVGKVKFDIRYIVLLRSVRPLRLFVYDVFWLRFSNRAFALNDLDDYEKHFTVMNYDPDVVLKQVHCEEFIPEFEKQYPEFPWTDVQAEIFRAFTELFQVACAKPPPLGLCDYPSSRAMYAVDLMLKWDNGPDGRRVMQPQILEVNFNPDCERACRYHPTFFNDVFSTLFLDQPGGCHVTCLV
Chain of UniProt Q96K49 (Q96K49 whole entry, looked up): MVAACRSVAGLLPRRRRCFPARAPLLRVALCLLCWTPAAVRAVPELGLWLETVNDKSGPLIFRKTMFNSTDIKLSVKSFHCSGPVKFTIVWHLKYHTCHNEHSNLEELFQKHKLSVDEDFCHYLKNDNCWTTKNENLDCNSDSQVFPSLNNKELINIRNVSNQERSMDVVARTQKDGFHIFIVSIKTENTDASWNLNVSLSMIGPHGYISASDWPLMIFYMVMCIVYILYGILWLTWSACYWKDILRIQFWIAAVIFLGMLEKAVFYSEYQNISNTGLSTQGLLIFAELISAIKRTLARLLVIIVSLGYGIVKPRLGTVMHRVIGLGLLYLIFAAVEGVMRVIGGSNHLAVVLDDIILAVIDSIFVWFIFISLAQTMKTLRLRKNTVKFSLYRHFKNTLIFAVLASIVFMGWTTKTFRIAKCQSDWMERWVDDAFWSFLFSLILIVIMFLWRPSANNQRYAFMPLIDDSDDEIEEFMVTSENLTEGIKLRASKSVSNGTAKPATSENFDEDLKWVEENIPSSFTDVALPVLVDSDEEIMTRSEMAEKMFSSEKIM
Chain of UniProt Q9NX07 (Q9NX07 whole entry, looked up): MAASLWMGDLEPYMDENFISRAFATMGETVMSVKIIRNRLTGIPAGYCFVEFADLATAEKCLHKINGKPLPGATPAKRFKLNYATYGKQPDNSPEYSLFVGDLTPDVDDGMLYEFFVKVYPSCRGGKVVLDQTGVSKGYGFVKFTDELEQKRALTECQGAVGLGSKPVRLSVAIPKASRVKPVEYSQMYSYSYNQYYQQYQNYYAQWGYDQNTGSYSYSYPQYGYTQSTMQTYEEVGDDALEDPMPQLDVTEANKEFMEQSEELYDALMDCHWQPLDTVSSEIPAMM
Chain of UniProt O75865 (O75865 whole entry, looked up): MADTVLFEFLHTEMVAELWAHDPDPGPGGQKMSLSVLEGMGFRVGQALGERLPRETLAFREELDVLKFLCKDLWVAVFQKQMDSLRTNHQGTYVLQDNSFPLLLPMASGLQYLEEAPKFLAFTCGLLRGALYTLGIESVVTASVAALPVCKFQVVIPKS
Chain of UniProt Q9BZL1 (Q9BZL1 whole entry, looked up): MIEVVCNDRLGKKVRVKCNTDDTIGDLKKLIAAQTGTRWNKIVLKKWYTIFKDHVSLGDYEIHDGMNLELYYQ

| Target | log2 fold change (nilotinib) | log2 fold change [1] | log2 fold change (dasatinib) | log2 fold change [2] | log2 fold change [3] | log2 fold change (quisinostat) | log2 fold change (tipifarnib) | log2 fold change [4] | log2 fold change [5] | log2 fold change [6] | log2 fold change [7] | log2 fold change (vorinostat) | log2 fold change (silmitasertib) | log2 fold change [8] | log2 fold change (entospletinib) |
| --- | --- | --- | --- | --- | --- | --- | --- | --- | --- | --- | --- | --- | --- | --- | --- |
| UBR5 (UniProt O95071) | 0.006 | 0.027 | -0.028 | -0.019 | 0.019 | -0.059 | -0.02 | 0.005 | 0.013 | -0.009 | 0.009 | -0.234 (active) | 0.011 | -0.011 | -0.006 |
| TEDC1 (UniProt Q86SX3) | 0.015 | -0.016 | 0.087 | -0.038 | 0.05 | 0.161 | -0.049 | -0.074 | 0.104 | -0.022 |  | -0.356 (active) | 0.068 | -0.012 | -0.032 |
| TLE3 isoform 5 (UniProt Q04726) | 0.142 | -0.174 | -0.007 | -0.06 | 0.028 | -0.102 | 0.05 | -0.009 | 0.024 | 0.058 |  | 0.144 | 0.019 | -0.058 | -0.002 |
| TRAPPC10 (UniProt P48553) | 0.008 | 0 | 0.011 | -0.003 | 0.02 | -0.006 | 0.011 | 0.035 | 0.026 | -0.05 | 0.015 | -0.248 (active) | 0.005 | 0.049 | 0 |
| TNFAIP3 (UniProt P21580) | 0.038 | -0.01 | -0.002 | -0.04 | 0.033 | 0.008 | -0.068 | 0.025 | 0.01 | 0.003 |  | -0.12 | -0.003 | 0.004 | 0.044 |
| TMEM87B (UniProt Q96K49) | 0.008 | 0.086 | -0.006 | -0.02 | 0.023 | -0.012 | -0.011 | -0.016 | -0.019 | -0.048 | -0.024 | 0.018 | 0.026 | -0.037 | -0.097 |
| TRA2A (UniProt Q13595) | 0.098 | -0.041 | -0.08 | -0.124 | 0.077 | -0.213 | -0.114 | -0.206 | 0 | -0.062 | 0.009 | 0.568 (active) | -0.151 | 0.005 | -0.102 |
| TRAF7 (UniProt Q6Q0C0) | 0.16 | 0.027 | -0.005 | 0.154 | 0.163 | -0.035 | -0.1 | -0.033 |  |  | 0.052 |  |  | 0.059 | 0.058 |
| TUBB4A (UniProt P04350) | 0.027 | -0.026 | 0.003 | -0.023 | 0.067 | -0.196 | 0.027 | 0.085 | 0.011 | 0.023 |  | -0.448 (active) | 0.065 | 0.095 | -0.056 |
| TRNAU1AP (UniProt Q9NX07) | -0.145 | 0.016 | 0.018 | 0.046 | 0.015 | 0.012 | -0.06 | 0.059 | -0.011 | -0.013 | 0.079 | -0.178 | 0.026 | -0.017 | -0.047 |
| TTLL12 (UniProt Q14166) | 0.015 | -0.012 | -0.028 | -0.027 | -0.006 | -0.015 | 0.008 | 0.067 | 0.001 | -0.013 | -0.021 | -0.426 (active) | 0.092 | 0.02 | 0.049 |
| TUBAL3 (UniProt A6NHL2) | 0.068 | -0.189 | -0.074 | 0.103 | 0.082 |  | 0.141 |  | -0.025 | -0.142 | 0.083 | -0.195 | 0.069 |  | -0.026 |
| TRAPPC6A isoform 2 (UniProt O75865) | 0.015 | -0.09 | -0.026 | 0.02 | -0.058 | 0.006 | 0.048 | -0.048 | -0.008 | 0.076 | -0.048 | -0.038 | 0.013 | -0.002 | -0.157 |
| TJP1 (UniProt G3V1L9) | 0.093 | 0.051 | 0.083 | 0.11 | -0.139 | 0.137 | -0.078 | 0.022 |  | -0.08 | -0.044 | -0.484 (active) | -0.061 | 0.127 |  |
| TXNIP (UniProt Q9H3M7) | 0.091 | 0.038 | -0.023 | -0.026 | 0.012 | -0.077 | -0.022 | 0.029 |  | 0.005 | -0.076 | -0.399 (active) | 0.04 | -0.051 | 0.024 |
| UBL5 (UniProt Q9BZL1) | 0.028 | 0.154 | 0.036 | 0.018 | 0.027 | 0.341 (active) | 0.031 | -0.149 |  | -0.013 | -0.027 | -0.078 | 0.065 | 0.077 | -0.049 |
| TMC1 (UniProt Q8TDI8) | -0.073 | -0.049 |  | -0.28 |  | -0.552 (active) | 0.015 | -0.058 | -0.006 | 0 | 0.015 | -0.121 | 0.02 | -0.337 | 0.012 |
| TMEM14C (UniProt Q9P0S9) | 0.065 | -0.089 | 0.031 | 0.13 | 0.029 | -0.299 | -0.017 | 0.029 | -0.13 | -0.07 | -0.032 | -0.018 | 0.013 | 0.058 | 0.091 |
| TTC27 (UniProt Q6P3X3) | -0.018 | 0.027 | -0.009 | -0.031 | 0.01 | -0.047 | -0.03 | 0.057 | -0.028 | -0.023 | -0.027 | -0.403 (active) | 0.053 | -0.06 | -0.002 |
| THEMIS2 (UniProt Q5TEJ8) | -0.096 | 0.06 | -0.092 | -0.144 | 0.059 | 0.03 | -0.039 | 0.051 | 0.095 | 0.019 | -0.029 | -0.315 (active) | 0.069 | 0.059 | -0.007 |

From the supplement of paper PMC10849652
